Test results published in PMC4336329 (PLoS ONE, 2015).
Out of some 310,000 compounds screened, about 2,200 (0.71%) showed an effect of 50% or more. The effect is printed as a negative number. The list comes from a sample in which strong results are over-represented; it also holds similar structures and randomly drawn compounds.

Each molecule was assayed against human ether-à-go-go-related gene (hERG) potassium channel (human, UniProt Q12809) (assay: primary screen, population patch clamp on CHO cells stably expressing hERG; higher = less effect of the substance).
Chain of human ether-à-go-go-related gene (hERG) potassium channel (Q12809 whole entry, looked up): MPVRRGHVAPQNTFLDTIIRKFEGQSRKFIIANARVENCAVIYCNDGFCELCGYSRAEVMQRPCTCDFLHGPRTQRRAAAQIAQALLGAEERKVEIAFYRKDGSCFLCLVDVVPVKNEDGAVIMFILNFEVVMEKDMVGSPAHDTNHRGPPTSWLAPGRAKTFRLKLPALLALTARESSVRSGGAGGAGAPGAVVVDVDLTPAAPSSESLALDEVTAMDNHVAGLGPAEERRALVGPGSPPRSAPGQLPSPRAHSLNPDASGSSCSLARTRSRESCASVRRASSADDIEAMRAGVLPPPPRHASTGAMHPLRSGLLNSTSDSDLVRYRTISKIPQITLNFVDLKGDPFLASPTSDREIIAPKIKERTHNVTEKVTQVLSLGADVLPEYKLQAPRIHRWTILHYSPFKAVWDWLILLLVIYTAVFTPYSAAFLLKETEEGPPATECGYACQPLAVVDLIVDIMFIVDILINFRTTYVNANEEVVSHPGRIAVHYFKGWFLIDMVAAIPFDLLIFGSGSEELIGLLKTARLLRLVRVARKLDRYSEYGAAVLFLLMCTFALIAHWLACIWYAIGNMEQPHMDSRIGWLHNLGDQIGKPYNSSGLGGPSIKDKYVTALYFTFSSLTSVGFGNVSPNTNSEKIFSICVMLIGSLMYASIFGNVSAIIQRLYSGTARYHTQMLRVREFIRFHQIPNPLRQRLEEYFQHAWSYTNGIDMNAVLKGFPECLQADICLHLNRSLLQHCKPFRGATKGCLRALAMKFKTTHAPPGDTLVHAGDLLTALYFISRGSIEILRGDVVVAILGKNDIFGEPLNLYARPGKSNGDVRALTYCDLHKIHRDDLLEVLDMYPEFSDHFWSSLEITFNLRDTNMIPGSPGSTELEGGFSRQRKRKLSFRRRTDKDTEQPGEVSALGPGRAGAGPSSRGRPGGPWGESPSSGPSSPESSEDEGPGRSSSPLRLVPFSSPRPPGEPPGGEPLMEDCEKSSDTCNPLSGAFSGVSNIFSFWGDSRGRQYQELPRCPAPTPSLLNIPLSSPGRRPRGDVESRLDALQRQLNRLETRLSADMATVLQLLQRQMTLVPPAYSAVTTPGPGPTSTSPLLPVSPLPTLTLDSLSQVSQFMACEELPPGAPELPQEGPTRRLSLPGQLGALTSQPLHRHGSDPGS

SMILES | hERG current change (%, negative = inhibition) at 1uM
Cc1cccc(-c2nnc(SCc3ccc(C#N)cc3)n2Cc2ccco2)c1 | -44%
COc1ccc(Nc2c3c(nc4ccccc24)CCC3)cc1.Cl | -14.5%
OCCC1CN(C2CCN(c3ccccc3F)CC2)CCN1Cc1ccccc1 (stereo not shown) | -1.66%
Cc1ccc(C(=O)Nc2ccccc2SCC2CSc3nc4ccccc4c(=O)n32)cc1 (stereo not shown) | -39%
C/C(=N/NC(=O)c1ccc(O)cc1)c1cccc([N+](=O)[O-])c1 | 9.78%
COc1ccccc1C(=O)Nc1ccnn1C1CCN(Cc2cn(C)c3ccccc23)CC1 | -74.9%
COc1ccc(C=O)cc1Cn1c(=O)n(CCC(=O)NCc2ccco2)c(=O)c2sccc21 | 5.91%
O=C(Cc1ccc([N+](=O)[O-])cc1)NCc1ccccn1 | 12.5%
CCOC(=O)c1ccc(NC(=S)N(CCCN2CCN(CC)CC2)Cc2cccs2)cc1 | -40.2%
OCC1(CCc2ccccc2)CCN(Cc2ccc3nsnc3c2)CC1 | -69.1%
O=C(c1cc(-c2ccc(Cl)cc2)n(-c2cc(Cl)ccc2Cl)n1)N1CCOCC1 | -3.98%
O=C(NCCNC(=O)c1cccnc1)c1ccc(Br)cc1 | 29.6%
O=C(NCCN1CCN(S(=O)(=O)c2ccc([N+](=O)[O-])cc2)CC1)C(=O)Nc1ccccc1 | 2.87%
O=C(NN1C(=O)c2ccccc2NC1c1ccco1)c1ccccc1 (stereo not shown) | 4.38%
O=C(CN1CCCCC1)Nc1ccccc1Cl | 13.9%
Cn1c(CCN2CCN(c3ccccn3)CC2)nc2cc(NC(=O)COc3ccccc3)ccc21 | -67%
O=C(CSc1nc(-c2ccccc2)cc(=O)[nH]1)Nc1ccc(F)c(F)c1 | 12.9%
CC(C)(C)C(=O)Nc1scc(-c2ccc(-c3ccccc3)cc2)c1C(=O)O | 21.8%
Cc1cc(C(=O)NC2CCCCCCC2)ccc1[N+](=O)[O-] | 13.3%
Cc1ccc(-c2csc(NC(=O)C3CSC4(C)CCC(=O)N34)n2)cc1 (stereo not shown) | 11.6%
Cc1ccc(-n2cccn2)c(CN2CCCC(CNC(=O)c3ccc(F)cc3)C2)c1 (stereo not shown) | -78.9%
Cc1c(C(=O)OCC(=O)NCc2ccco2)oc2ccccc12 | 10.1%

SMILES | hERG current change (%, negative = inhibition) at 1uM
COc1cccc(/C=C/C(=O)Nc2ccc3c(c2)OCCO3)c1OC | 15.5%
O=C(Nc1ccc(Cl)c(Cl)c1)N(CCCN1CCOCC1)Cc1cccs1 | -41.8%
Cc1ccc(-c2nnc3n2N=C(c2ccc(Br)cc2)CS3)cc1 | 4.56%
CCOc1ccccc1NC(=O)C(NCCN(C)C)c1ccccc1.O=C(O)C(=O)O (stereo not shown) | -49.1%
O=C(COc1ccc(Cl)cc1)N1CCN(C2CCCC2)CC1.O=C(O)C(=O)O | -68.4%
CCn1c(SCC(=O)Nc2ccc(C(C)=O)cc2)nc2nc3c(cc2c1=O)COC(C)(C)C3 | 14.1%
CC(C)/C(=N/Nc1ccccc1[N+](=O)[O-])c1ccccc1 | 22.6%
N#Cc1ccc(/C=C/C(=O)c2ccco2)cc1 | 5.85%
COc1cccc(NC(C)=[N+](C)CCNS(=O)(=O)c2ccc(Cl)cc2)c1.[I-] | -36.6%
COCCCN1C(=O)C(=O)/C(=C(/O)c2ccc(S(=O)(=O)N3CCOCC3)cc2)C1c1ccc(F)cc1 (stereo not shown) | 6.04%
Cc1ccc(C)c(N2CCN(CCCNC(=O)Cn3cccc3C(=O)c3ccccc3C)CC2)c1 | -22.1%
O=C(NCc1cccnc1)/C(=C/c1ccc(Cl)cc1)NC(=O)c1ccccc1 | -60.8%
COc1cccc(OC)c1OCCCCN1CCC(Cc2ccccc2)CC1.O=C(O)C(=O)O | -78.6%
CCN(CC)C(=O)CC(c1ccc2c(c1)OCO2)c1c(O)cc(OC)cc1OC (stereo not shown) | 5.47%
CC(C)CSc1nc2ccccc2[nH]1 | 13%
CC(C(O)c1ccc(O)cc1)N1CCC(Cc2ccccc2)CC1.O.O=C(O)C(O)C(O)C(=O)O (stereo not shown) | -37.8%
Cc1cc2oc3c(c(=O)c2cc1C)C(c1ccc(C(C)C)cc1)N(CCCN1CCOCC1)C3=O (stereo not shown) | 13%
Cc1nc(-c2ccc(C(=O)N3CCCC3)cc2)cs1 | 9.11%
COCCn1c(C)cc(C(=O)CSc2nnnn2C2CCCC2)c1C | -58.4%
Nc1nc(CN2CCN(c3ccccn3)CC2)nc(Nc2ccc(F)cc2)n1 | -49%
CCOC(=O)c1cc2c(=O)n3cccc(C)c3nc2n(CC(C)C)c1=NC(=O)c1ccco1 | -64.7%
